Source: PubChem BioAssay (National Center for Advancing Translational Sciences (NCATS))
In the library only some 8.7% were active in any assay of this set; here they are far more common.
HP1b chromo inh: inhibitors of HP1-beta chromodomain binding to methylated histone tails; AlphaScreen HP1-beta / biotin-H3K9me3 peptide binding; hit rate 0.56% among 390,000; AID 540317; Potency, µM (series often up to 114 µM), for inactives: top-dose activity change, negative = inhibition, most hits filed as inhibitors; P83916; further: nearly all actives have a fitted effect of over 70% in size
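Compound inhibition of the preformed complex between 50 nM HP1-beta and 50 nM biotinylated H3K9me3 peptide was read by AlphaScreen. Buffer was PBS pH 7.4 with 0.01% Tween-20. Incubations ran 30 min at room temperature, with 10 ug/mL donor/acceptor beads.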
Sfp PPTase inh: inhibitors of Bacillus subtilis Sfp phosphopantetheinyl transferase; hit rate 3.5% among 310,000; Q9F4F7; Biochemical Sfp PPTase activity, qHTS; Potency, µM, for the others: largest response in the series, negative = inhibition, hits mostly inhibitors;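 further: the enzyme is Sfp with the accession as filed and its product quenches rhodamine fluorescence; 0% = enzyme reaction without inhibitor and -100% = no enzyme wells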
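Sfp 15 nM + cpd, 15 min RT; start w/ rhodamine-CoA 5 uM, BHQ-2-YbbR 12.5 uM (final); 50 mM Hepes pH 7.6, 10 mM MgCl2, 0.01% NP-40, 0.01% BSA; read 525/598 nm at 0 and 30 min.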
G9a inh: inhibitors of human histone lysine methyltransferase G9a; Q96KQ7; G9a H3K9 monomethylation, AlphaScreen, 2 h; Potency, µM (highest dose often 102 µM), without a hit: top-dose activity, negative = inhibition, usual class: inhibitors; hit rate 8.8% among 350,000; AID 504332; further: on the % scale 0 is the no-effect control and ±100 the full control effect; nearly all actives have a fitted effect of over 75% in size
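G9a (20 nM) was preincubated 15 min with compound, then reacted 2 h at room temperature with 500 nM biotin-H3K9 peptide and 20 µM SAM. Monomethyl-H3K9 detected by AlphaScreen using anti-H3K9me1 antibody.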
ALOX12 inh: inhibitors of human 12S-lipoxygenase ALOX12; P18054; purified 12hLO, xylenol orange hydroperoxide absorbance; Potency, µM (top dose mostly 108 µM), for the others: at the top dose activity change, negative = inhibition, most hits filed as inhibitors; hit rate 1.1% among 580,000; AID 1671190; further: on the % scale 0 is the no-effect control and ±100 the full control effect
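Purified human 12hLO at 150 nM in 25 mM Hepes, 0.01% Triton X-100, pH 7.0, preincubated 15 min at room temperature with compound. Reaction started with 40 uM arachidonic acid, 30 min at room temperature. Hydroperoxide measured by Fe-xylenol orange, 573/405 nm absorbance ratio.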
BAZ2B block: BAZ2B (human) inhibition; Q9UIF8; AlphaScreen BAZ2B-H3K14Ac peptide displacement; Potency, µM (top dose mostly 114 µM), for inactives: at the highest dose activity change, negative = inhibition, hits mostly inhibitors; hit rate 4.4% among 360,000; AID 504333; further: on the % scale 0 is the no-effect control and ±100 the full control effect; nearly all actives have a fitted effect of over 60% in size
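Compounds, titrated to a top concentration of 110 uM, were incubated 30 min at room temperature with preformed BAZ2B/acetyl-K14 H3 peptide complex (50 nM each). Proximity signal was measured by AlphaScreen after 20 min with beads.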
JMJD2A Tudor inh: blocks the human JMJD2A Tudor domain | AlphaScreen JMJD2A-Tudor / H3K4me3 peptide binding | hit rate 4.4% among 390,000 | AID 504339 | O75164 | Potency, µM (series often up to 114 µM), for inactives: top-dose activity change, negative = inhibition, actives largely listed as inhibitors; further: on the % scale 0 is the no-effect control and ±100 the full control effect; nearly all actives have a fitted effect of over 50% in size
Active calls of the source: *; ? = inconclusive; · = not tested or not shown; [ ] = remark or other dose. The call rests on the fitted dose curve; in most records, active means well fitted curve in the direction sought with a large enough effect; inconclusive means small, poorly fitted or top-dose-only effect, or another doubt; inactive means no such curve, though single readings can be large; an effect the other way counts as inactive or inconclusive. Potency means the concentration at half of the fitted maximal effect.

SMILES | HP1b chromo inh | Sfp PPTase inh | G9a inh | ALOX12 inh | BAZ2B block | JMJD2A Tudor inh
CC(=O)N1CCC(N(Cc2ccco2)C(=O)Nc2ccccc2C(F)(F)F)CC1 | · | · | · | 3% | · | ·
CCOC(=O)N1CCN(c2ncnc3c2[nH]c2ccc(OC)cc23)CC1 | 22% | 3% | 15%[2.33 µM] | -23% | 4% | -7%
CC[n+]1c(C)sc2c(C)cc(C)cc21 | 55% | ? | -46%[59 µM] | ? | -1% | -28%
COCc1n[nH]c(=S)n1-c1cccc2ccccc12 | 17% | -18% | 16µM* | ? | 0% | 20µM*
N#C/C(=C\c1ccco1)C(=O)NC1CCCCC1 | · | · | · | 7% | · | ·
CCC(C(=O)Nc1ccccc1OCc1cc(=O)n2cccc(C)c2n1)c1ccccc1 (stereo not drawn) | · | · | · | -4% | · | ·
Oc1c(Br)cc(Br)cc1/C=N/NC(=S)N[C@H]1CC2C=CC1C2 (stereo partly drawn) | 0% | 3% | · | 7% | 17% | 40µM*
C(/C=C/c1ccco1)=N/N1CCN(c2ccccc2)CC1 | ? | 0% | 40µM* | -24% | 28µM* | ?
Cc1cc(NS(=O)(=O)c2ccc(NC(=S)NC(=O)c3ccc(C(C)(C)C)cc3)cc2)no1 | -29% | -10% | ? | 7.1µM* | ? | ?
CCCc1cc(C(=O)Nc2sc(C)c(CC)c2C#N)no1 | 4% | 56µM* | 14%[59 µM] | -29% | 2% | 6%
Cc1ccc(S(=O)(=O)N(C)C)cc1NC(=S)N(CCC#N)Cc1cccnc1 | 2% | ? | 5%[59 µM] | 8% | -17% | -7%
S=C(NCc1ccccn1)NN=Cc1ccccn1 | -4% | · | · | ? | · | 32µM*
O=C(N/N=C/c1ccccc1Br)c1ccc(Br)s1 | · | · | · | -5% | · | ·
CC(C)C(=O)N1CCC2(CC1)N(C)C(=O)CS2(=O)=O | · | · | · | 32% | · | ·
COCCn1c(=O)c2c(nc(-n3nc(C)cc3C)n2CC(C)C)n(C)c1=O | · | · | · | 2% | · | ·
CCCCn1cnc2cc(NCc3ccncc3)ccc21 | 8% | 1% | ? | 20% | -11% | ?
COc1ccc(-n2c(SCC(=O)N3CCN(c4ccccc4)CC3)nc3c(c2=O)SCC3)cc1 | 7% | 10% | 45µM* | 11% | -37% | -27%
COc1ccc(/C=N/NC2=NS(=O)(=O)c3ccccc32)cc1 | 29% | -5% | -22% | 20% | -7% | -14%
Cc1nn(C)cc1CN1C[C@@H](COCC(N)=O)[C@H](c2ccncc2)C1 | · | · | · | 176% | · | ·
O=C1OC(c2ccc(Cl)cc2)/C(=C(/O)c2ccccc2)C1=O (stereo not drawn) | -2% | -3% | · | ? | ? | 32µM*
CCCOC(=O)c1c(NC(=O)C(C)Sc2nc(-c3ccccc3)cc(C(F)(F)F)n2)sc(C(=O)N(C)C)c1C (stereo not drawn) | 10% | · | 11µM* | -23% | -1% | -14%
COc1ccc(C(=O)NC(=S)NNC(=O)c2ccc3ccccc3n2)cc1 | -23% | 13% | 13µM* | ? | 79µM* | 50µM*
Cc1ccc(OCC(=O)N2CCC(N3CC(C)CC(C)C3)CC2)cc1 (stereo not drawn) | ? | 5% | 25µM* | -26% | -37% | 1.6µM*
Fc1ccc(NC(=S)Nc2cccc3cnccc23)cc1 | -12% | 2.8µM* | 35µM* | -12% | -36% | -14%
COc1cc(C(C[N+](=O)[O-])c2c(C)[nH]c3ccccc23)ccc1O (stereo not drawn) | -36% | 1% | ? | ? | 40µM* | ?
SMILES | HP1b chromo inh | Sfp PPTase inh | G9a inh | ALOX12 inh | BAZ2B block | JMJD2A Tudor inh
Cc1ccsc1C(=O)N1CCC2(CC1)NC(=O)N(c1cccc(Cl)c1)N2 | · | · | · | 1.3µM* | · | ·
Cn1cc(C(C(=O)O)N2CCN(c3ncc(Br)cn3)CC2)c2cc(C(=O)O)ccc21 (stereo not drawn) | · | · | · | 63% | · | ·
COc1cccc(CNC(=O)Nc2ncc(-c3ccccc3)n2C)c1 | · | · | · | -4% | · | ·
CC(NCC1COc2ccccc2O1)C1COc2ccccc2O1 (stereo not drawn) | -4%[57 µM] | ? | -27% | ? | ? | 4µM*
Cc1ccc(C(=O)N2CC(C(=O)NC3CCCCC3)C3(CCOCC3)C2)cc1F (stereo not drawn) | · | · | · | 50% | · | ·
Nc1nc(N2CCCCC2)nc(N(c2ccccc2)c2ccccc2)n1 | 31% | 14% | 0%[59 µM] | 9% | 7% | -5%
CCOC(=O)C1=C(CSc2nc3c(cc2C#N)CN(C)CC3)OC(N)=C(C#N)C1c1ccc(F)cc1 (stereo not drawn) | -7% | 56µM* | 40µM* | ? | ? | ?
CCOCCCn1c(=S)[nH]c2cc(C(=O)NCCc3ccc(OC)c(OC)c3)ccc2c1=O | 53% | -9% | · | 8% | -1% | 3%
COC(=O)C1CCN(S(=O)(=O)Cc2ccccc2Cl)CC1 | 31% | 19% | 24%[59 µM] | 15% | 12% | -6%
C=C(C)Cn1c(N2CCN(Cc3c(F)cccc3Cl)CC2)nc2c1c(=O)[nH]c(=O)n2C | · | · | · | 15% | · | ·
CC(C)(C)c1ccc(NNC(=O)C2CCC2)cc1 | 43% | 6% | 14µM* | -16% | -2% | -6%
CSC1=N/C(=C\c2ccc(I)o2)C(=O)S1 | · | · | · | 5.6µM* | · | ·
COc1ccc(C(=O)N2CCC3(CC2)CC(OC)CCO3)cc1 (stereo not drawn) | · | · | · | 46% | · | ·
COc1cc(OC)c(NC(=O)C2CC(=O)N(c3ccc4c(c3)OCCO4)C2)cc1Cl (stereo not drawn) | -8% | · | 45µM* | -18% | 4% | -24%
N#Cc1c(SCC(=O)Nc2nccs2)sc2c(O)cc(=O)[nH]c12 | -5% | 40µM* | 32µM* | ? | 16µM* | -35%
CCc1nc2c(OCC(=O)N(C)C)cccn2c1N(C=O)Cc1ccc(OC)cc1 | · | · | · | -9% | · | ·
CCOc1ccc(N)cc1OC | -18% | 5% | 50µM* | 2% | ? | ?
CCOC(=O)c1c(N)sc2c1CCC(CC)C2 (stereo not drawn) | ? | -17% | 11µM* | -5% | -29% | -33%
CCCc1sc(N)nc1-c1ccc(C)cc1 | -36% | 2% | 56µM* | 53% | ? | ?
O=C(COC(=O)C1CC(=O)N(Cc2ccco2)C1)c1ccc(OC(=O)c2ccco2)cc1 (stereo not drawn) | ? | 13µM* | 8.9µM* | -21% | 25µM* | 35µM*
Cc1ccc(OCCNC(=O)/C=C/c2ccco2)cc1C | 3% | 10µM* | · | 73% | -32% | -22%
CCOC(=O)C1CCCN(Cc2nc(N)nc(Nc3ccccc3)n2)C1 (stereo not drawn) | 34% | -17% | 0%[12.7 µM] | 3% | 35µM* | 56µM*
C#CCOCCOCCOCCNc1nc(N2CCN(C(=O)[C@H](CCCCN)n3cc(C(N)CO)nn3)CC2)nc(N2CCN(C(=O)[C@H](CCC(=O)O)n3cc(C(N)CC(C)C)nn3)CC2)n1 (stereo partly drawn) | · | ? | ? | · | 20µM* | ·
COc1ccc(S(=O)(=O)Nc2cccc3ccc(O)cc23)cc1 | 4% | · | · | -26% | · | -13%
CCOc1cc2nc(-c3ccc(OC)c(OC)c3)nc(N3CCOCC3)c2cc1OC | 8% | 14% | -7%[2.33 µM] | -7% | 56µM* | -26%
